# Assay outcomes deposited in PubChem BioAssay by National Center for Advancing Translational Sciences (NCATS).
# An excerpt weighted towards active compounds, which were near 19% of everything screened.
# RORgamma inh: inhibitors of mouse ROR gamma transcriptional activity. actives 5.4% (n = 310,000). Drosophila S2 Gal4-RORgamma UAS-luciferase reporter, 20 h. P51450. Potency, µM (series often up to 53.6 µM), most hits filed as inhibitors; further: nearly all actives have a fitted effect of over 60% in size
#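 Using a luciferase readout, inhibitors were identified by reduced reporter activity in Drosophila cells coexpressing a copper-inducible Gal4–ROR gamma fusion and UAS-driven Photinus luciferase, incubated 20 hr after 700 uM copper sulfate.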
# VP16 counter: Gal4-VP16 reporter inhibition counter-screen; Drosophila S2 Gal4-VP16 UAS-luciferase, luminescence, 20 h; actives 3.5% (n = 310,000); Potency, µM (top dose mostly 53.6 µM), hits mostly inhibitors;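 further: Gal4-VP16 expression switched on by copper sulfate through the metallothionein promoter; nearly all actives have a fitted effect of over 50% in size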
# TDP1 inh: blocks human tyrosyl-DNA phosphodiesterase 1; Q9NUW8; recombinant TDP1, AlphaScreen DNA substrate cleavage; Potency, µM (top dose mostly 130 µM), hits mostly inhibitors; actives 0.28% (n = 350,000); further: nearly all actives have a fitted effect of over 40% in size
# Target sequence (Q9NUW8 whole entry, looked up): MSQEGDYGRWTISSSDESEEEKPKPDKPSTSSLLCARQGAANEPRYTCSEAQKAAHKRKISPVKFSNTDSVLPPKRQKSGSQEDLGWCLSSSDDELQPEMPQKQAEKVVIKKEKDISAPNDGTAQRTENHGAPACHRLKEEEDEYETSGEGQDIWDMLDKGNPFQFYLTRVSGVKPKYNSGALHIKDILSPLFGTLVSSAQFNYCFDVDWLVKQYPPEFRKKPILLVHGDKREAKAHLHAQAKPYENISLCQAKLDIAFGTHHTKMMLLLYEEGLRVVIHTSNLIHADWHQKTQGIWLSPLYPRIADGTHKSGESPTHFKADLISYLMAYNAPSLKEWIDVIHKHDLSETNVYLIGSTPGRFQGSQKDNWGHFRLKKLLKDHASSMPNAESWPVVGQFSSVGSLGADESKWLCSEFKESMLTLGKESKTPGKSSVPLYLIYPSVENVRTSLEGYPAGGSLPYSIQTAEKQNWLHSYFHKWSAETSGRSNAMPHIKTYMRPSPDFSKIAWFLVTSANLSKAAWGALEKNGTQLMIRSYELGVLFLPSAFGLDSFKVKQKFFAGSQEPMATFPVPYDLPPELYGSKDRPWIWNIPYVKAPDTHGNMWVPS
#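 Enzyme-compound mixtures sat 15 min at room temperature, followed by a 5 min reaction with 15 nM final substrate and 10 min with AlphaScreen beads. Recombinant human Tdp1 was used at 1 nM final.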
# TDP1 cell noCPT: qHTS for Inhibitors of human tyrosyl-DNA phosphodiesterase 1 (TDP1): qHTS in cells in absence of CPT; DT40 Tdp1-/- hTDP1 cells, no CPT, ATP luminescence, 48 h; Potency, µM (series often up to 46.2 µM), hits mostly inhibitors; actives 15% (n = 420,000); further: nearly all actives have a fitted effect of over 55% in size
#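 Stably hTDP1-transfected Tdp1-null chicken DT40 cells were treated with library compounds minus camptothecin and grown for at least 48 hr at 37 °C, after which cellular ATP was quantified by luminescence.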
# DT40 TDP1 CPT: growth inhibition of DT40 Tdp1-/-;hTDP1 cells with camptothecin (screen for TDP1 inhibitors). actives 12% (n = 420,000). Potency, µM (top dose mostly 46.2 µM), most hits filed as inhibitors. chicken DT40 Tdp1-/-;hTDP1 cells + 20 nM CPT, ATP luminescence, 48 h; further: nearly all actives have a fitted effect of over 55% in size
#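 Cell growth measured by CellTiter-Glo luminescence after a minimum 48 h, 37 C compound exposure with 20 nM CPT in Tdp1-knockout DT40 cells stably expressing hTDP1, seeded 400/well; qHTS titration format.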
# Hits are given with their value; 0 = inactive; ? = inconclusive; - = no result shown; [ ] = another dose, or the depositor's remark. The call rests on the fitted dose curve; in most records, active means well fitted curve in the direction sought with a large enough effect; inconclusive means small, poorly fitted or top-dose-only effect, or another doubt; inactive means no such curve, though single readings can be large; an effect the other way counts as inactive or inconclusive.
SMILES,RORgamma inh,VP16 counter,TDP1 inh,TDP1 cell noCPT,DT40 TDP1 CPT
Cc1nc2ccc(NC(=O)Cn3cnc4c3c(=O)n(C)c(=O)n4C)cc2s1,0,0,0,-,-
CCCN1CCN(c2ncnc3sc(C(=O)Nc4ccc(OC(F)(F)F)cc4)c(C)c23)CC1,-,-,0,21µM,?
Cn1ccs/c1=N\S(=O)(=O)c1ccc(Br)cc1,0,0,0,0,0
COc1cc(C(=O)Nc2ccc3c(c2)N(C(=O)CCN(C)C)c2ccccc2CC3)cc(OC)c1OC,0,0,0,0,0
COc1cc(NC(=O)c2nn(-c3ccc(F)cc3)c(=O)n(C)c2=O)cc(OC)c1OC,-,-,0,10µM,15µM
COc1ccc(-c2c(C)[nH]n3c(=O)c(Cc4ccccc4)c(C)nc23)cc1,2.5µM,3.2µM,0,21µM,13µM
CC(C)Cn1nc(C(=O)Nc2cccc(C(=O)NC3CC3)c2)c2ccccc2c1=O,-,-,0,18.4µM,?
COc1ccc(-c2ocnc2C(=O)Nc2ccc(N3CCOCC3)cc2N2CCOCC2)cc1OC,0,0,-,?,?
O=C(Oc1ccc2ccccc2c1)C1CCC1,0,0,-,0,0
Cc1ccccc1NC1=NCC(c2ccc([N+](=O)[O-])cc2)S1 (configuration not stated),?,22.4µM,0,?,?
COc1ccccc1C1CN(Cc2cnn(C)c2)Cc2ccccc2O1 (configuration not stated),-,-,-,0,0[9.04 µM]
CN(C(=O)COC(=O)/C=C/c1cn(-c2ccccc2)nc1-c1ccc2c(c1)OCCO2)C1CCS(=O)(=O)C1 (configuration not stated),0,0,0,14.6µM,?
CCCOc1ccc(F)cc1-c1cc(C(=O)NCc2cccc(Cl)c2)[nH]n1,-,-,-,?,23.1µM
O=C1C(c2ccc(F)cc2)N(Cc2ccc3c(c2)OCO3)C(=O)CN1C1CCCCCC1 (configuration not stated),0,0,0,15µM,?
CC(C)c1ccc(NC(=O)CSC2=Nc3ccccc3C3=NC(CC(=O)NCCc4ccccc4)C(=O)N23)cc1 (configuration not stated),-,-,0,?,?
Cc1ccn2cc(-c3cccc(NC(=O)C(C)C)c3)nc2c1,4µM,?,0,29µM,15µM
NS(=O)(=O)c1ccc(CCNC(=O)c2ccc(CS(=O)(=O)c3ccc(Br)cc3)o2)cc1,0,0,0,0,0
CCOC(=O)c1c(NC(=O)c2cc(C)oc2C)sc(C(=O)Nc2ccc(Cl)cc2)c1C,0,0,0,5.62µM,8.91µM
CCOC(=O)c1cc(-c2ccccc2)n(CC(=O)Nc2ccc(OC)cc2)c1C,0,0,0,?,0
CCOc1cc(C(=O)Nc2ccc(F)cc2)cc(Br)c1OC,0,0,0,?,0
Cc1cccc(NS(=O)(=O)c2cc(C(=O)OC(C)C(=O)NCc3ccc4c(c3)OCO4)ccc2C)c1 (configuration not stated),?,?,0,16µM,18µM
COC(=O)CCCCCN1C(=O)NC(c2ccccc2)C(C(=O)OCc2ccccc2)=C1C (configuration not stated),?,?,0,16µM,21µM
O=C1CCCCCN1C(=O)c1ccccc1,-,-,-,0,0
Cc1cccc2cc(CN(Cc3cccs3)C(=S)NCC3CCCO3)c(=O)[nH]c12 (configuration not stated),0,0,0,?,?
Cc1cnc(C2OCCO2)c2cccc(N)c12,-,-,-,8.2µM,?
SMILES,RORgamma inh,VP16 counter,TDP1 inh,TDP1 cell noCPT,DT40 TDP1 CPT
CN1CCN(Cc2cccc(Oc3ccc(Cl)cc3)c2)CC1,0,0,0,?,29µM
COc1ccc(-c2cc3c(=O)n(CC(=O)Nc4cccc(Cl)c4)nc(C)n3n2)cc1,0,0,0,?,15µM
O=C1N=C(N2CCCCC2)S/C1=C\c1ccccc1F,0,0,0,?,0
CCN(CC(=O)Nc1c(F)cccc1F)C(=O)c1cc(-c2cccs2)nn1-c1ccccc1,-,-,0,18.4µM,?
O=C(Nc1ccc(F)cc1)C(c1ccncc1)N1CCN(c2cccc(C(F)(F)F)n2)CC1 (configuration not stated),-,-,-,20.6µM,?
Cc1ccc(-c2csc3ncnc(-n4nc(C)cc4N)c23)cc1,0,0,0,0,0
CCOc1ccccc1NC(=O)Cn1cnc2onc(-c3ccc(F)cc3)c2c1=O,-,-,0,?,?
COC(=O)C1=C(C)N(Cc2ccccc2)C(=NCCc2cccnc2)N[C@H]1c1ccccc1,0,0,-,20.6µM,11.6µM
C[C@H](O)C#Cc1cnc2c(c1)C(=O)N([C@H](C)CO)C[C@@H](C)[C@@H](CN(C)Cc1ccc(-c3ccccc3)cc1)O2,-,-,-,1.3µM,?
Cc1ccccc1C(=O)Nc1ccc(S(=O)(=O)N2CC(C)OC(C)C2)cc1 (configuration not stated),0,0,0,0,0
COCOCCn1cc(CN2CCS(=O)(=O)N(Cc3ccc(-c4ccc(Cl)cc4)cc3)C(CC(C)C)C2=O)nn1 (configuration not stated),-,-,-,23µM,?
CCN(C(=O)COC(=O)c1cc(-c2ccccc2)nn1-c1ccccc1)C1CCS(=O)(=O)C1 (configuration not stated),0,0,0,0,0
CC(/C=C(\NC(=O)c1ccccc1)C(=O)N=Nc1c(O)[nH]c2ccc(C)cc12)=C\c1ccccc1,?,0,0,8.2µM,8.2µM
O=C1C(c2ccc(F)cc2)N(Cc2ccccc2Cl)C(=O)CN1C1CCCCC1 (configuration not stated),-,-,0,21µM,23µM
CCn1ccnc1CN1CCCCC1C(=O)Nc1ccc(Oc2cccnc2)cc1 (configuration not stated),?,?,0,?,?
Cc1cc(C(=O)OCC(=O)NCc2cccs2)ccc1[N+](=O)[O-],-,-,0,0,0
COc1ccc(OC)c(-n2c(-c3cccc(C)c3)n[nH]c2=S)c1,2.5µM,0,0,?,0
CC(Nc1nc(Cl)nc2nc[nH]c12)c1ccccc1 (configuration not stated),-,-,0,?,?
CCOC(=O)N1CCN(C(=O)Cn2nc(C)n3nc(-c4ccc(CC)cc4)cc3c2=O)CC1,0,0,0,21µM,16µM
COc1ccc(C(CC(=O)c2ccccc2)CC(=O)c2ccccc2)cc1,0,0,0,?,?
CCN1C(=O)c2ccccc2Sc2ccc(C(=O)O)cc21,0,0,-,0,0
CCCc1cc(=O)[nH]c(SCC(=O)Nc2sc3c(c2C#N)CCC(C)C3)n1 (configuration not stated),0,0,0,0,0
Cc1ccc(OCCn2c(C3CC(=O)N(Cc4ccccc4)C3)nc3ccccc32)cc1 (configuration not stated),?,?,0,15µM,?
CN1Cc2c(N3CCOCC3)nc3sc(C(=O)c4ccccc4)c(N)c3c2CC1(C)C,0,0,0,?,16µM
O=C(CSc1ccc(Cl)cc1)Nc1ccccc1Oc1ccccc1,0,0,-,?,0
N#Cc1ccccc1S(=O)(=O)Nc1ccc2c(c1)OCCO2,0,0,0,0,0
COc1ccc(C=O)cc1COc1ccc(NC(C)=O)cc1,-,-,0,-,-
CCC1=NN2C(=N)/C(=C\c3cccn3-c3ccc(Cl)cc3)C(=O)N=C2S1,?,0,0,0,0
CCn1cc(C(C)NC(=O)COc2ccc(Cl)cc2C)c(C)n1 (configuration not stated),0,0,0,21µM,?
COc1ccccc1Nc1nc(-c2cccc([N+](=O)[O-])c2)cs1,0,0,0,?,?
